Results published in PubChem BioAssay (NCI).
This is part of a sample that, as a whole, favours compounds with a hit. Of some 83,000 tested, about 20% had one in any assay.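 Method: cells in 96-well plates; compound added at one concentration; 48 h incubation; percent growth measured; values under 10 scored active.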 Active and inactive are the calls of the source.

Key:
Assay in all cases: NCI-60 one-dose screen, 48 h (100 = growth as untreated, 0 = no growth, -100 = all killed)
Details in all cases: 10 µM unless noted
HCT-15 colon = system: HCT-15 colon
SNB-75 CNS = system: SNB-75 CNS
SNB-19 CNS = system: SNB-19 CNS
U251 CNS = system: U251 CNS
PC-3 prostate = system: PC-3 prostate
SK-MEL-5 melanoma = system: SK-MEL-5 melanoma
UACC-62 melanoma = system: UACC-62 melanoma
LOX IMVI melanoma = system: LOX IMVI melanoma
SK-MEL-28 melanoma = system: SK-MEL-28 melanoma
SK-MEL-2 melanoma = system: SK-MEL-2 melanoma
EKVX NSCLC = system: EKVX NSCLC
SN12C renal = system: SN12C renal
UO-31 renal = system: UO-31 renal
CAKI-1 renal = system: CAKI-1 renal
A498 renal = system: A498 renal
CCRF-CEM leukemia = system: CCRF-CEM leukemia
MOLT-4 leukemia = system: MOLT-4 leukemia
TK-10 renal = system: TK-10 renal
ACHN renal = system: ACHN renal
HT29 colon = system: HT29 colon

Measured: growth

CC(=O)c1c(C)nc(SCC(=O)Nc2ccc(Cl)cc2)n1-c1ccc(Cl)cc1
inactive: HCT-15 colon 84.6% | SNB-75 CNS 73.1% | SNB-19 CNS 93.7% | U251 CNS 89.8% | PC-3 prostate 71.8% | SK-MEL-5 melanoma 81.9% | UACC-62 melanoma 69.7% | LOX IMVI melanoma 93.1% | SK-MEL-28 melanoma 104% | SK-MEL-2 melanoma 94% | EKVX NSCLC 95.5% | SN12C renal 87% | UO-31 renal 80.9% | CAKI-1 renal 81.7% | A498 renal 83.2% | CCRF-CEM leukemia 87.5% | MOLT-4 leukemia 64.1%

COc1ccc(-c2cc(-c3cccnc3)nc3sc4c(Cl)nnnc4c23)cc1OC
inactive: HCT-15 colon 69.9% | SNB-75 CNS 81.5% | SNB-19 CNS 95.6% | U251 CNS 92.1% | PC-3 prostate 81.1% | SK-MEL-5 melanoma 84.4% | UACC-62 melanoma 81% | LOX IMVI melanoma 36.4% | SK-MEL-28 melanoma 112% | SK-MEL-2 melanoma 98.3% | EKVX NSCLC 111% | SN12C renal 92.9% | UO-31 renal 76.3% | TK-10 renal 129% | CAKI-1 renal 101% | A498 renal 88.1% | CCRF-CEM leukemia 33.6% | MOLT-4 leukemia 49.1%

Cc1ccccc1SSc1ccccc1C
inactive: HCT-15 colon 17.9% | SNB-75 CNS 123% | SNB-19 CNS 84.2% | U251 CNS 87.6% | PC-3 prostate 66.7% | SK-MEL-5 melanoma 89.6% | UACC-62 melanoma 78.8% | LOX IMVI melanoma 72% | SK-MEL-28 melanoma 121% | SK-MEL-2 melanoma 24.3% | EKVX NSCLC 114% | SN12C renal 84.9% | UO-31 renal 78.4% | TK-10 renal 85.5% | A498 renal 96.2% | CCRF-CEM leukemia 79% | MOLT-4 leukemia 83.9%
active: ACHN renal 0.0765%

COCCn1cc(-c2csc(-c3cn(C)c4ccc(F)cc34)n2)c2cccnc21
inactive: HCT-15 colon 27.9% | SNB-75 CNS 76.4% | SNB-19 CNS 82.6% | U251 CNS 65.5% | PC-3 prostate 46.5% | SK-MEL-5 melanoma 72.7% | UACC-62 melanoma 79.9% | LOX IMVI melanoma 25.8% | SK-MEL-28 melanoma 79.8% | SK-MEL-2 melanoma 72% | EKVX NSCLC 59% | SN12C renal 74.5% | UO-31 renal 64.2% | TK-10 renal 81.5% | ACHN renal 78% | CAKI-1 renal 84% | A498 renal 36.3% | CCRF-CEM leukemia 56% | MOLT-4 leukemia 56.7%

O=C1c2cc3c(cc2-c2c1c1ccc(Cl)cc1c(=O)n2CCCn1ccnc1)OCO3
inactive: SNB-19 CNS 17.3% | PC-3 prostate 19.9% | SK-MEL-28 melanoma 15.5% | SK-MEL-2 melanoma 31.1% | EKVX NSCLC 42.4% | SN12C renal 12.6% | TK-10 renal 46.3%
active: HCT-15 colon 7.3% | SNB-75 CNS 0.456% | U251 CNS -33.1% | SK-MEL-5 melanoma -93% | UACC-62 melanoma -57.7% | LOX IMVI melanoma -76.8% | UO-31 renal -7.59% | ACHN renal -19% | CAKI-1 renal 9.62% | A498 renal -12.9% | CCRF-CEM leukemia 3.44% | MOLT-4 leukemia -28.2%

CCOc1nc(-c2ccccc2)cc2c(O)c(C(=O)N/N=C/c3ccc(N(C)C)cc3)[nH]c(=O)c12
inactive: HCT-15 colon 117% | SNB-75 CNS 124% | SNB-19 CNS 133% | U251 CNS 94.7% | PC-3 prostate 88.9% | SK-MEL-5 melanoma 105% | UACC-62 melanoma 98.2% | LOX IMVI melanoma 97.8% | SK-MEL-28 melanoma 98.5% | SK-MEL-2 melanoma 78.8% | EKVX NSCLC 97.5% | SN12C renal 103% | UO-31 renal 88.2% | TK-10 renal 126% | ACHN renal 102% | CAKI-1 renal 108% | A498 renal 97.3% | CCRF-CEM leukemia 98.1% | MOLT-4 leukemia 95.1%

O=C(Nc1ncc(Cc2cccc(C(F)(F)F)c2)s1)c1ccc2c(c1)OCCO2
active: HCT-15 colon 8.27% | HT29 colon 4.83% | SK-MEL-5 melanoma -21.5% | A498 renal -2.08% | MOLT-4 leukemia 9.32%
inactive: SNB-75 CNS 25.5% | SNB-19 CNS 42.9% | U251 CNS 16.7% | PC-3 prostate 28.3% | UACC-62 melanoma 39.9% | LOX IMVI melanoma 40.8% | SK-MEL-2 melanoma 40.1% | EKVX NSCLC 30.7% | SN12C renal 35.3% | UO-31 renal 47.7% | TK-10 renal 44.9% | CAKI-1 renal 24.6% | CCRF-CEM leukemia 17.8%

O=C1C(c2c[nH]c3ccccc23)=C(c2coc3cc(Br)ccc23)C(=O)N1O
inactive: HCT-15 colon 97.2% | SNB-75 CNS 65.4% | SNB-19 CNS 103% | U251 CNS 101% | PC-3 prostate 89.6% | SK-MEL-5 melanoma 97.2% | UACC-62 melanoma 84.7% | LOX IMVI melanoma 62.2% | SK-MEL-28 melanoma 111% | SK-MEL-2 melanoma 97.4% | EKVX NSCLC 84.3% | SN12C renal 97.9% | UO-31 renal 73.4% | TK-10 renal 137% | ACHN renal 110% | CAKI-1 renal 100% | A498 renal 54.4% | CCRF-CEM leukemia 89.4% | MOLT-4 leukemia 98.9%

Nc1nc(Nc2cccnc2)sc1C(=O)c1ccccc1F
inactive: HCT-15 colon 27.7% | HT29 colon 35.9% | SNB-75 CNS 30.3% | SNB-19 CNS 43.1% | U251 CNS 42% | PC-3 prostate 43.2% | SK-MEL-5 melanoma 30.1% | UACC-62 melanoma 42.4% | LOX IMVI melanoma 29.8% | SK-MEL-2 melanoma 48.5% | EKVX NSCLC 50.7% | SN12C renal 36.8% | TK-10 renal 54.6% | A498 renal 26.4% | MOLT-4 leukemia 26.8%
active: UO-31 renal 9.16% | CAKI-1 renal -3.89% | CCRF-CEM leukemia 4.65%

O=C(NNC(=S)Nc1ccccc1)c1ccncc1
inactive: HCT-15 colon 101% | SNB-75 CNS 102% | SNB-19 CNS 110% | U251 CNS 105% | PC-3 prostate 90.1% | SK-MEL-5 melanoma 109% | UACC-62 melanoma 109% | LOX IMVI melanoma 101% | SK-MEL-28 melanoma 115% | SK-MEL-2 melanoma 94.3% | EKVX NSCLC 117% | SN12C renal 109% | UO-31 renal 84% | TK-10 renal 102% | CAKI-1 renal 133% | A498 renal 124% | CCRF-CEM leukemia 93.7% | MOLT-4 leukemia 104%

O=C1CCc2c(sc3[nH]c(=S)n(Cc4ccc(Cl)cc4)c(=O)c23)C1
inactive: SNB-19 CNS 19.8% | SK-MEL-28 melanoma 19.6% | TK-10 renal 15.3% | MOLT-4 leukemia 18%
active: HCT-15 colon -13.5% | SNB-75 CNS 3.19% | U251 CNS 5.03% | PC-3 prostate 3.57% | SK-MEL-5 melanoma -81.1% | UACC-62 melanoma 0.777% | LOX IMVI melanoma 2.41% | SK-MEL-2 melanoma -20.9% | EKVX NSCLC -2.48% | SN12C renal 5.94% | UO-31 renal -6.54% | ACHN renal 6.08% | CAKI-1 renal 3.79% | A498 renal -2.71% | CCRF-CEM leukemia -9.46%

COc1ccc2c(c1)CC[C@@H]1[C@@H]2CC[C@]2(C)C3C(=CCC4C(=O)N(c5ccccc5)C(=O)C43)C[C@@H]12 (some centres undefined)
inactive: HCT-15 colon 88.5% | SNB-75 CNS 79.8% | SNB-19 CNS 108% | U251 CNS 87.5% | PC-3 prostate 51.1% | SK-MEL-5 melanoma 89.9% | UACC-62 melanoma 64.5% | LOX IMVI melanoma 83.6% | SK-MEL-2 melanoma 95.7% | EKVX NSCLC 93% | SN12C renal 108% | UO-31 renal 74.3% | TK-10 renal 105% | ACHN renal 80.8% | CAKI-1 renal 71.7% | A498 renal 114% | CCRF-CEM leukemia 66.7% | MOLT-4 leukemia 74.2%

COc1ccc(CCNC(=O)COc2cc3c(Nc4ccc(F)c(Cl)c4)ncnc3cc2OC)cc1OC
inactive: HCT-15 colon 91.2% | SNB-75 CNS 94.6% | SNB-19 CNS 84.2% | U251 CNS 103% | PC-3 prostate 92.1% | SK-MEL-5 melanoma 92.5% | UACC-62 melanoma 95.7% | LOX IMVI melanoma 90.1% | SK-MEL-28 melanoma 98.4% | SK-MEL-2 melanoma 86.9% | EKVX NSCLC 78.2% | SN12C renal 85.2% | UO-31 renal 46.8% | TK-10 renal 37.4% | ACHN renal 49% | CAKI-1 renal 46.5% | A498 renal 55.6% | CCRF-CEM leukemia 100% | MOLT-4 leukemia 93.4%
